# Reference: PubChem BioAssay (Tox21)
# Records with an inconclusive call do not appear. Calls of active or inactive are those of the source. Calls come from the whole dose curve; as a rule, active = well fitted cell-killing curve with a large enough effect in the repeat runs; inconclusive = weak or mixed curves, or effect the other way; inactive = flat fitted curve, though single readings scatter.
# Assay: qHTS assay to identify small molecule antagonists of the retinoid acid receptor (RAR) signaling pathway - cell viability counter screen (AID 1159551); note: nearly all actives have a fitted effect of over 35% in size
# Settings: C3RL4 cells viability, ATP luminescence (CellTiter-Glo), 6 h; series mostly up to 92.4 µM; activity change, negative = cytotoxicity: at the top concentration
# Text: U.S. Tox21 Program National Center for Advancing Translational Sciences [NCATS] NIH Chemical Genomics Center [NCGC] U.S. Environmental Protection Agency [EPA] National Institutes of Environmental Health Sciences [NIEHS] National Toxicology Program [NTP] U.S. Food and Drug Administration [FDA] Tox21 Assay Overview: All-trans Retinoic acid (atRA) is the potent natural metabolite of retinol and plays an important role in normal embryonic development and maintenance of cellular phenotype in adult animals. atRA is the activating ligand for the retinoic acid receptors (RARs) which form heterodimers with retinoid X receptors (RXRs) on the retinoic acid response element (RARE). Through activation of the RAR/RXRs nuclear receptors, atRA regulates the transcription of a large number of protein-coding genes and regulatory RNAs. Intracellular levels of atRA are controlled by the retinol signaling pathway (RSP) that regulates the biosynthesis and catabolism of atRA to maintain physiological levels. Chemicals that interfere with the RSP can cause abnormal intracellular levels of atRA and therefore are potential developmental toxicants. To assess compounds for the potential adverse effect on embryonic development through interfering with retinol signaling, a cell-based RARE luciferase reporter gene assay was used. C3RL4 cell line (OARSA/CFSAN/FDA, Laurel, MD) was used to screen Tox21 10K compound library for identifying inhibitors of the RSP. Also cytotoxicity was assessed by determining the viability of cells based on the quantitation of ATP.
# Tox21 Assay Protocol Summary: C3RL4 cells were seeded at 1,000/well in 4 uL of assay medium into white solid 1,536-well tissue culture plates (Greiner Bio-One North America Inc. Monroe, NC) using a Multidrop Combi (Thermo Scientific, Waltham, MA) dispenser. After incubation at 37 C and 5% CO2 for an overnight, 23 nL of compounds dissolved in DMSO, positive control or DMSO only were transferred by a Pintool station (Kalypsys, San Diego, CA). One ul of 1 uM (final concentration) of Retinol was added right after the compound addition by using a Flying Reagent Dispenser (FRD) (Aurora Discovery, San Diego, CA). After 6 hr incubation at 37 C and 5% CO2, 5 uL of CellTiter-Glo reagent (Promega Corporation, Madison, WI) was added to each assay plate using an FRD. Luminescence was quantified on a ViewLux plate reader (PerkinElmer, Waltham, MA) after 30 min incubation at room temperature.
# % is set by controls: 0 for no effect and ±100 for the full control effect.
row,SMILES,"activity change, negative = cytotoxicity"
1,O=Cc1ccccc1[N+](=O)[O-],5.52% (inactive)
2,O=C(O)C1CCC1,2.54% [at 42.5 µM] (inactive)
3,CCCCC=O,1.6% (inactive)
4,CCCCCCOC(=O)c1ccccc1O,-4.15% (inactive)
5,C=CC(=O)OCCCCCC,1.11% (inactive)
6,C=C(C)C(=O)NCCC[N+](C)(C)C,-0.742% (inactive)
7,CN(C)N=Nc1ccccc1,-0.405% (inactive)
8,NC(=O)c1c(Cl)cccc1Cl,-0.103% (inactive)
9,O=C(O)C(O)[C@H](O)[C@@H](O)[C@H](O)[C@H](O)CO (stereo not given in full),-0.786% (inactive)
10,CCCCc1ccc(N)cc1,-2.03% (inactive)
11,NC(N)=NS(=O)(=O)c1ccc(N)cc1,3.17% [at 42.5 µM] (inactive)
12,c1cc(CN2CCCCC2)cc(OCCCNc2nc3ccccc3s2)c1,-7.17% [at 42.5 µM] (inactive)
13,CC(C)(O)c1ccccc1,6.29% (inactive)
14,CN1[C@@H]2CC[C@H]1CC(NC(=O)n1c(=O)[nH]c3ccccc31)C2 (stereo not given in full),0.828% [at 42.5 µM] (inactive)
15,C1=C\CC/C=C\CC/C=C\CC/1,5.59% (inactive)
16,O=c1[nH]c2ccccc2c(=O)n1CCCl,1.55% [at 42.5 µM] (inactive)
17,CCCC=O,4.39% (inactive)
18,Cc1ncc(CSSCc2cnc(C)c(O)c2CO)c(CO)c1O,1% [at 42.5 µM] (inactive)
19,CCO[Si](CCCN=C=O)(OCC)OCC,3.01% (inactive)
20,CCCC(=O)O[C@]1(C(=O)CCl)[C@@H](C)C[C@H]2[C@@H]3CCC4=CC(=O)C=C[C@]4(C)[C@@]3(F)C(=O)C[C@@]21C,-0.428% [at 42.5 µM] (inactive)

row,SMILES,"activity change, negative = cytotoxicity"
1,CN(C)C(=O)C(CCN1CCC(O)(c2ccc(Cl)cc2)CC1)(c1ccccc1)c1ccccc1,-2.44% [at 42.5 µM] (inactive)
2,NC(=S)Nc1cccc2ccccc12,3.14% [at 8.39 µM] (inactive)
3,CC(C)N1C(=O)c2ccccc2C1=O,3.53% (inactive)
4,CC(CCO)CCCC(C)(C)O (stereo not given),-2% (inactive)
5,Nc1[nH]c(=O)ncc1F,1.09% [at 42.5 µM] (inactive)
6,COC(=O)CCCCCCCCC(=O)OC,0.74% (inactive)
7,CC(O)CN(CCCN(C)C)CCCN(C)C (stereo not given),2.22% (inactive)
8,FC(F)(F)C(F)(F)C(F)(F)C(F)(F)C(F)(F)C(F)(F)C(F)(F)C(F)(F)C(F)(F)C(F)(F)F,5.5% [at 8.39 µM] (inactive)
9,CCc1cc(S(=O)(=O)O)c2cc(C(C)C)cccc1-2,-1.42% [at 42.5 µM] (inactive)
10,COCCOC(=O)CC#N,-0.257% (inactive)
11,Fc1ccccc1-c1ccccc1,0.117% (inactive)
12,COc1cc(O)cc(O)c1,5.61% [at 42.5 µM] (inactive)
13,CCCc1ccccc1O,2.6% (inactive)
14,Nc1ccc2cc(S(=O)(=O)O)ccc2c1,5.41% (inactive)
15,N#CCc1ccccc1[N+](=O)[O-],-6.38% (inactive)
16,CC(=O)OC(C)(C)C,4.94% (inactive)
17,Oc1ccc2c(c1)OC[C@@H](N1CCC(O)(c3ccc(F)cc3)CC1)[C@H]2O,-0.446% [at 42.5 µM] (inactive)
18,CC/C=C\C#N,4.07% (inactive)
19,Nc1nc2c(ncn2CCC(CO)CO)c(=O)[nH]1,-1.48% [at 42.5 µM] (inactive)
20,CN(C)C(=O)Nc1ccccc1,-0.849% (inactive)
